Screening data: PubChem, NMMLSC
This is a sample that favours compounds with a hit; in the whole collection about 1.8% have one here.
Granule exo inh: LAMP-1 surface exposure blockers, TALL-104 cells – cell-based, flow cytometry, MLPCN library, primary screen; TALL-104 LAMP-1 surface exposure; cells stimulated with thapsigargin and PMA; inhibition, % at 10 µM; 360,000 compounds, 0.66% hits; AID 651702, 2012;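 active means inhibition above about 55%, limit read from the data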
ABCB6 inh 2: ABCB6 transporter inhibitors, primary screen, K562-ABCB6 cells, flow cytometry, MLPCN library; ATP-binding cassette sub-family B member 6 (Homo sapiens), Q9NP58; K562-ABCB6 porphyrin accumulation, 1 h; hits give low values; fluorescence ratio to DMSO, % at 10 µM; 360,000 compounds, 0.19% hits; AID 602162, 2011;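 active means fluorescence ratio to DMSO below 75%, the collection mean minus 3 SD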;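 further: signal is porphyrin accumulated inside mitochondria; 100% equals median channel fluorescence of DMSO control wells; lower ratio means ABCB6 inhibition with less porphyrin fluorescence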
Myeloid diff MLP: induction of myeloid progenitor differentiation, primary screen, cell-based, flow cytometry, MLPCN library; ER-HoxA9 myeloid progenitors, lysozyme-GFP differentiation; calls only at 10 µM; 360,000 compounds, 1% hits; AID 624256, 2012;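 active means normalized GFP-positive differentiation at or above the plate's own cutoff, the solvent-only control mean plus 3 SD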;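 further: cells exposed to compound for four days before flow analysis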
Starred values were filed as active, the others as inactive; i = inactive; ? = inconclusive; + = active, no number.

SMILES	Granule exo inh	ABCB6 inh 2	Myeloid diff MLP
CCNC(=S)NNC(=O)c1csc(C)c1	-1.5	104.0	i
O=C1CC[C@@H]2CC3(C[C@@H]4CCN1[C@H]24)Nc1ccccc1NC3=NC1CCCCC1 (some centres undefined)	0.5	97.0	i
CC1=NOC(=O)/C1=C\c1ccc(-c2cccc(Cl)c2)o1	100.2*	120.0	i
COc1ccc(C2C(C(C)=O)=C(C)N=c3s/c(=C\c4ccco4)c(=O)n32)c(OC)c1 (centres undefined)	-0.4	97.0	i
Cc1cccc(N(C)S(=O)(=O)c2c[nH]c3ccc([N+](=O)[O-])cc23)c1	84.4*	94.0	i
O=C(NCCc1ccc(Cl)cc1)C1CCCN1C(=O)Nc1ccc(F)cc1 (centres undefined)	-3.4	89.0	i
CCC(=O)N1CCc2cc(OC)c(OC)cc2C1COc1ccc(C(=O)OC)cc1 (centres undefined)	31.2	97.0	i
O=c1[nH]cccc1-c1nc2ccccc2n1Cc1ccccc1F	0.2	97.0	i
COC(=O)[C@@]1(Sc2ccc(C)cc2)CC(=O)N[C@@H]1c1ccc(Br)cc1	6.7	101.0	i
O=c1cc(N2CCN(c3ccccc3)CC2)[nH]c(=O)n1Cc1ccc(F)cc1	-2.1	106.0	+
Cc1ccc(NC(=O)CNC(=O)c2ccco2)cc1	-9.1	100.0	i
CSc1nsc2nc(=O)c(/C=C3\C(C)=Nc4ccc(C)cc43)c(N)n12	78.3*	121.0	i
O=C(COC(=O)COc1ccc(Cl)cc1Cl)NC1CCS(=O)(=O)C1 (centres undefined)	-3.1	98.0	i
CCS(=O)(=O)N1CCC(C(=O)NCc2cccc(OC)c2)CC1	-3.2	103.0	i
COc1ccc(CNC(=O)C[C@H]2C[C@H](C(=O)N3CCCCC3)[C@@]3(CCc4ccccc4)c4[nH]c5ccc(Cl)cc5c4CCN3C2=O)cc1OC	-0.8	96.0	i
COc1ccc(CCNC(=S)NC2CCN(Cc3ccccc3)CC2)cc1	5.4	101.0	i
CCOC(=O)c1ccc(NC(=O)CN(C)S(=O)(=O)c2ccc(Br)s2)cc1	0.7	119.0	i
Cc1ccccc1N=C1Nc2ccccc2N[C@]12C[C@H]1CCC(=O)N3CC[C@@H](C2)[C@@H]13	57.6*	99.0	i
CCc1ccccc1N(CC(=O)NC(C)c1ccccc1)S(C)(=O)=O (centres undefined)	-12.5	105.0	i
CS(=O)(=O)Nc1cccc(NC(=O)C2Cc3c(-c4ccco4)ccnc3O2)c1 (centres undefined)	10.6	98.0	i
Cc1cc(Br)cc(C=Nc2ccc(N3CCOCC3)cc2)c1O	73.5*	98.0	i
Cc1ccc(C(=O)NCc2ccco2)o1	-0.1	92.0	+
CCSc1ccc2cc(OC)ccc2[n+]1CC	-2.0	101.0	+
O=C(Nc1ccccc1-c1nc2ccccc2[nH]1)c1ccc(S(=O)(=O)N2CCCCC2)cc1	0.0	97.0	i
CCOc1cc(N2CCOCC2)c(OCC)cc1NC(=O)c1nn(CC)c(=O)c2ccccc12	-2.5	95.0	i
SMILES	Granule exo inh	ABCB6 inh 2	Myeloid diff MLP
OC(c1cccc(Cl)c1)c1nc(-c2cnc3ccccc3c2)cs1 (centres undefined)	0.6	90.0	i
c1ccc2c(C[C@@H]3CNCCN3CC3CCCCC3)cccc2c1	-7.2	99.0	+
O=C1c2cccc([N+](=O)[O-])c2C(=O)N1CCO	3.5	404.0	+
O=S(=O)(/C(=C\c1ccc(C(F)(F)F)cc1)c1nc2ccccc2[nH]1)c1ccccc1	69.7*	94.0	?
CC(NC(=O)c1ccc(F)cc1Cl)C1CC2CCC1C2 (centres undefined)	-1.1	95.0	i
CCCN1CCN(C(=S)Nc2ccc([N+](=O)[O-])cc2)CC1	-0.1	97.0	+
O=C1OC(c2ccccc2)(c2ccc3cc(O)ccc3c2)c2ccccc21 (centres undefined)	23.7	i	+
COc1cccc(C(=O)Nc2cccc(OC(C)=O)c2)c1	1.1	90.0	i
CN(CC(=O)Nc1ccccc1Cl)CC(=O)N1CCc2ccccc21	-1.3	95.0	i
O=C1O/C(=C/c2ccccc2)c2ccccc21	0.4	100.0	i
NC(=S)NNc1ccc(Cl)c(Cl)c1	68.4*	94.0	i
COC(=O)N/N=C/c1ccc(-c2cccc(Cl)c2)o1	-5.0	100.0	i
O=C(CCN1Cc2ccccc2C1)c1ccc2c(c1)OCCO2	40.1	107.0	i
